# Experimental data as given in PubChem BioAssay (Tox21).
# Inconclusive results are not listed. Entries that show only a call come without a potency. The source made the active and inactive calls. Unless noted, calls follow the shape of the dose curve; as a rule, active = well fitted curve in the direction sought with a large enough effect in the repeat runs; inconclusive = weak or mixed curves; inactive = no such curve, though single readings can be large; an effect the other way counts as inactive or inconclusive.
# Key:
# [1] = qHTS assay to identify small molecule antagonists of the glucocorticoid receptor (GR) signaling pathway - cell viability counter screen (AID 720693); also: nearly all actives have a fitted effect of over 55% in size; also: potency is read from the fitted curve at half-maximal effect
# [2] = qHTS assay for identifying genotoxic compounds that show differential cytotoxicity against isogenic chicken DT40 cell lines with known DNA damage response pathways - wild type cell line (AID 743012); also: nearly all actives have a fitted effect of over 60% in size; also: potency is read from the fitted curve at half-maximal effect
# Summary of the method: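 Luminescent ATP viability signal (CellTiter-Glo, 30 min RT) recorded after wild type DT40 cells were incubated with compounds for 40 h at 37 C/5% CO2.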
# [3] = qHTS assay for identifying genotoxic compounds that show differential cytotoxicity against isogenic chicken DT40 cell lines with known DNA damage response pathways - Rev3 mutant cell line (AID 743014); also: nearly all actives have a fitted effect of over 55% in size; also: potency is read from the fitted curve at half-maximal effect
# [4] = qHTS assay for identifying genotoxic compounds that show differential cytotoxicity against isogenic chicken DT40 cell lines with known DNA damage response pathways - Rad54/Ku70 mutant cell line (AID 743015); also: nearly all actives have a fitted effect of over 60% in size; also: potency is read from the fitted curve at half-maximal effect
# [5] = qHTS assay to identify small molecule antagonists of the thyroid receptor (TR) signaling pathway - cell viability counter screen (AID 743064); also: nearly all actives have a fitted effect of over 50% in size; also: potency is read from the fitted curve at half-maximal effect
# Summary of the method: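 GH3.TRE-Luc rat pituitary cells dosed after 4 hr plating, co-stimulated with T3 at 1 nM final, incubated 23.5 h at 37 C. Viability measured in the same wells by CellTiter-Fluor fluorescence after 30 min further at 37 C.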
# [6] = qHTS assay to identify small molecule antagonists of the thyroid receptor (TR) signaling pathway (AID 743065); also: nearly all actives have a fitted effect of over 55% in size; also: potency is read from the fitted curve at half-maximal effect
# Summary of the method: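 GH3.TRE-Luc rat pituitary cells (two TREs driving luciferase) were dosed with compound, then stimulated with 1 nM T3 (final) for 23.5 h at 37 C. ONE-Glo luminescence was the read-out, with CellTiter-Fluor fluorescence as the cytotoxicity counter-screen.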
# [7] = qHTS assay to identify small molecule antagonists of the androgen receptor (AR) signaling pathway - cell viability counter screen (AID 743033; also: nearly all actives have a fitted effect of over 45% in size)
# [8] = qHTS assay to identify small molecule antagonists of the androgen receptor (AR) signaling pathway using the MDA cell line - cell viability counter screen (AID 743041; also: nearly all actives have a fitted effect of over 45% in size)
# Summary of the method: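 Cytotoxicity counter screen: MDA-kb2 AR-luc cells, compound + R1881, 16 h, 37C, 0% CO2; CellTiter-Fluor added at 15.5 h, fluorescence read after 30 min.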
# [9] = target: Androgen receptor (Homo sapiens) (UniProt P10275); assay: qHTS assay to identify small molecule antagonists of the androgen receptor (AR) signaling pathway (AID 743035; active = well fitted inhibition curve with a large enough effect in the signal ratio in the repeat runs, not every such curve was filed as active; the % refers to the signal ratio)
# Summary of the method: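 Quantitative HTS of the Tox21 10K library used HEK293 AR-UAS-bla cells stimulated with R1881 alongside compound for 16 h at 37C, followed by beta-lactamase FRET detection (LiveBLAzer B/G, 2 h, RT).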
# [10] = target: Androgen receptor (Homo sapiens) (UniProt P10275); assay: qHTS assay to identify small molecule agonists of the androgen receptor (AR) signaling pathway using the MDA cell line (AID 743040; also: nearly all actives have a fitted effect of over 20% in size)
# Summary of the method: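 Luciferase read-out, ONE-Glo, 30 min RT. Cells: MDA-kb2 AR-luc, MMTV promoter with AR and GR response elements. Compound exposure 16 h, 37C, 0% CO2, after 5 h pre-incubation. qHTS agonist mode.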
# Sequence of Androgen receptor (Homo sapiens) (P10275 whole entry, looked up): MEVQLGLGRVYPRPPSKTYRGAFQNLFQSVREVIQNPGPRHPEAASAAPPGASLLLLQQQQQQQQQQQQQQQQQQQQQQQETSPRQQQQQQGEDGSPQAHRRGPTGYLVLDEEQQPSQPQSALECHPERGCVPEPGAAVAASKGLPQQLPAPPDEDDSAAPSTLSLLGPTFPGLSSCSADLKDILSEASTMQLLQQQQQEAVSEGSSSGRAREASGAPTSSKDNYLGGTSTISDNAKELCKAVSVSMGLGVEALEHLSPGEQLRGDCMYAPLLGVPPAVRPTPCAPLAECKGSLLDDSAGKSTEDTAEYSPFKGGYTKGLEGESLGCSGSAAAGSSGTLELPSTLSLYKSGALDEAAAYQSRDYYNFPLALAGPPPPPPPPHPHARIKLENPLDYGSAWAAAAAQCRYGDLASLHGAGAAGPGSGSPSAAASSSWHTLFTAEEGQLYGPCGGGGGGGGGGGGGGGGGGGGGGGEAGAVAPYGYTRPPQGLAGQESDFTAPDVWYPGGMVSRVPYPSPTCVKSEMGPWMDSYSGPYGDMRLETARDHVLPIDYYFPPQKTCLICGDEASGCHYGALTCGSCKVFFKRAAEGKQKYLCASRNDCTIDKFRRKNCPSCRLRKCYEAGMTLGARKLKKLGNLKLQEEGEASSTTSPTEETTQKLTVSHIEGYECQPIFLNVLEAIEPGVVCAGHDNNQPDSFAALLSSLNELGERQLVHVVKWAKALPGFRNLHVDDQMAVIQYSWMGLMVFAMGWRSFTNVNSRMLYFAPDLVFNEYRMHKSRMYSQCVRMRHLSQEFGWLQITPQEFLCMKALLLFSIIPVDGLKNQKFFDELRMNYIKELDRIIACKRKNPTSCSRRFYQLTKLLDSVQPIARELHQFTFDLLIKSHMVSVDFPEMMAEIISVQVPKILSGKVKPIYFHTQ
SMILES,Potency [1],Potency [2],Potency [3],Potency [4],Potency [5],Potency [6],Potency [7],Potency [8],Potency [9],outcome [10]
CCCCCCOC(=O)c1ccccc1,inactive,68.6 µM (active),61.1 µM (active),61.1 µM (active),inactive,inactive,,,,
CC(=O)c1ccc(Cl)c(Cl)c1Cl,inactive,inactive,inactive,,inactive,inactive,inactive,inactive,,
Cc1c(Cl)cccc1[N+](=O)[O-],inactive,inactive,inactive,,inactive,inactive,inactive,inactive,,
Nc1ncnc2c1ncn2[C@@H]1O[C@H](CO)[C@@H](O)[C@H]1O,inactive,inactive,inactive,,inactive,,,,,
O=C1c2ccccc2C(=O)c2c1ccc(O)c2O,inactive,inactive,inactive,inactive,inactive,inactive,inactive,,,
O=Cc1ccc(Cl)c([N+](=O)[O-])c1,inactive,4.33 µM (active),4.33 µM (active),3.06 µM (active),inactive,inactive,inactive,,,
Nc1cccc2c(=O)[nH][nH]c(=O)c12,inactive,inactive,inactive,,inactive,inactive,inactive,inactive,,
CCCCCCCCC(=O)OCC(C)OC(=O)CCCCCCCC (centres undefined),inactive,inactive,inactive,,inactive,inactive,inactive,inactive,,
CC1=C(C)C(=O)C(C(CCCCCC(=O)O)c2ccccc2)=C(C)C1=O (centres undefined),inactive,inactive,inactive,inactive,,inactive,inactive,,,
C(/C=C/C=C/Nc1ccccc1)=Nc1ccccc1,inactive,inactive,inactive,,inactive,,inactive,inactive,,
C=CC(C)CCC=C(C)C (centres undefined),inactive,inactive,inactive,inactive,inactive,inactive,inactive,,,
CC(=O)c1cccnc1,inactive,inactive,inactive,inactive,inactive,inactive,inactive,,,
COc1cc(C)c(Cc2cnc(N)nc2N)cc1OC,inactive,26.6 µM (active),,26.6 µM (active),,,inactive,,,
CC(=O)Nc1cccc(N)c1,inactive,inactive,inactive,inactive,inactive,inactive,inactive,,,
CC(C)(C)c1ccc(CCC=O)cc1,inactive,inactive,inactive,,inactive,inactive,inactive,inactive,,
CC(C)CCCCCCCOC(=O)c1ccc(C(=O)OCCCCCCCC(C)C)c(C(=O)OCCCCCCCC(C)C)c1,inactive,inactive,inactive,,inactive,inactive,inactive,inactive,,
C[Si](C)(C)O[Si](C)(C)O[Si](C)(C)C,inactive,inactive,inactive,,,inactive,inactive,inactive,,

SMILES,Potency [1],Potency [2],Potency [3],Potency [4],Potency [5],Potency [6],Potency [7],Potency [8],Potency [9],outcome [10]
CC1(COc2ccc(CC3SC(=O)NC3=O)cc2)CCCCC1 (centres undefined),23.9 µM (active),10.6 µM (active),23.7 µM (active),,23.7 µM (active),11.9 µM (active),inactive,,,
CCCC(=O)OCc1ccccc1,inactive,inactive,inactive,inactive,inactive,inactive,,,,
O=C(O)c1cccc(C(=O)O)c1C(=O)O,inactive,inactive,inactive,,,inactive,inactive,inactive,inactive,inactive
CCC(C)C1N=C(C)C(C)S1 (centres undefined),inactive,inactive,inactive,,inactive,inactive,inactive,inactive,,
CC(C)CC(C)(C)C,inactive,inactive,inactive,inactive,inactive,inactive,,inactive,,
SCCOCCOCCS,inactive,inactive,inactive,,inactive,inactive,inactive,,,
Clc1cc(Cl)c2c(c1)N=C1CCCCCN1C2,inactive,13.3 µM (active),8.41 µM (active),,inactive,,inactive,inactive,,
CCC[Si](OC)(OC)OC,inactive,inactive,inactive,,inactive,inactive,inactive,inactive,,inactive
CC1(C)CC(O)CC(C)(C)N1[O],inactive,inactive,inactive,inactive,inactive,inactive,,inactive,,
CC1(C)CC(=O)CC(C)(C)N1,inactive,inactive,inactive,,inactive,inactive,inactive,inactive,,
CC(C)=CCC[C@H](C)CCO,inactive,54.5 µM (active),48.6 µM (active),,inactive,inactive,inactive,inactive,,
C/C(=C\C(C)CC(C)CC(C)C)C1CC(=O)OC1=O (centres undefined),inactive,inactive,inactive,,inactive,,inactive,,,
CC1=C(C)C(=O)C(CCCCC#CCCCC#CCO)=C(C)C1=O,inactive,8.41 µM (active),10.6 µM (active),,,,inactive,inactive,,
c1ccc(CCNc2nc(-c3ccccc3)cs2)cc1,inactive,29.8 µM (active),29.8 µM (active),33.5 µM (active),inactive,inactive,,inactive,,
C[C@@H](O)[C@H]1C(=O)N2C(C(=O)O)=C(S[C@@H]3CN[C@H](CNS(N)(=O)=O)C3)[C@H](C)[C@H]12,inactive,inactive,,inactive,inactive,inactive,inactive,inactive,,
CC(CN=Cc1ccccc1O)N=Cc1ccccc1O (centres undefined),inactive,inactive,,inactive,inactive,inactive,inactive,,,
